± gives the uncertainty stated by the source. In all, about 9,900 compounds were measured (“viability index relative to DMSO control”: median about 1, lowest 2% from about 0.85 on). The full list was thinned out, with the lowest values kept by preference.
Test system: Plasmodium falciparum NF54 stage V gametocytes
Test: viability index relative to DMSO control (fraction); higher = less gametocyte killing
Conditions: 2.5 µM, library set: Broad Institute DOS, incubation time: 72 h
Summary of the method: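 Viability index is the count of red-stained particles in a well divided by the plate mean of solvent-only wells. Particles of 20–70 µm2 were counted in one imaged field per well after one to two hours with 3 µl of 2.5 µM MitoTracker Red CMXRos and 0.13% saponin. Before staining, P. falciparum NF54 stage V gametocytes in serum-free medium (0.75% gametocytemia, 1.25% hematocrit, 10 µl, 1,536-well plates) were kept with compound at 2.5 µM for 72 hr at 37°C under low oxygen.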

| SMILES | viability index |
| --- | --- |
| O=C(NC[C@H]1[C@H](c2ccccc2)[C@@H](CO)N1Cc1ccccn1)C1CCCC1 | 0.9562 ± 0.0077 |
| CC[C@H]1C/C=C/C[C@@H](C)Oc2ccccc2C(=O)N(C)[C@H](C)C(=O)N1.CC[C@H]1C/C=C\C[C@@H](C)Oc2ccccc2C(=O)N(C)[C@H](C)C(=O)N1 | 1.04 ± 0.086 |
| COc1ccc2c3c([nH]c2c1)[C@@H](CO)N(C[C@]31CN(C1)C(=O)NC(C)C)C(=O)C1CCOCC1 | 1.03 ± 0.045 |
| O=C(Nc1ccccc1F)N1CCCCN2[C@H](CO)[C@H](c3ccc(/C=C/c4ccccc4)cc3)[C@@H]2C1 | 1.01 ± 0.021 |
| O=C(c1ccccn1)N1C[C@H]2[C@@H](c3ccccc31)[C@@H](CO)N2C(=O)Nc1ccccc1Cl | 1.05 ± 0.026 |
| N#C[C@H]1[C@H](c2ccc(-c3cncnc3)cc2)[C@@H](CO)N1C(=O)Cc1ccccc1 | 1.06 ± 0.1 |
| C[C@H]1CCCCO[C@H](CN(C)S(=O)(=O)c2ccc(F)cc2)[C@@H](C)CN([C@@H](C)CO)C(=O)c2cc(N(C)C)ccc2O1 | 1.09 ± 0.17 |
| O=C(CN1CCOCC1)N1CC(=O)N2[C@H](C1)[C@H](c1ccc(C3=CCCCC3)cc1)[C@@H]2CO | 1.02 ± 0.035 |
| COc1ccc(C#Cc2cccc(-c3nc(C(=O)N4CCN(Cc5ccccc5)CC4)cc4c3[C@H](CCO)N(S(=O)C(C)(C)C)C4)c2)cc1OC (stereo partly drawn) | 1.04 ± 0.11 |
| CO[C@H]1CN(C)C(=O)c2cc(NC(=O)C3CCCCC3)ccc2OC[C@H](C)N(Cc2cccnc2)C[C@H]1C | 1.037 ± 0.0049 |
| C[C@H](CO)N1C[C@H](C)[C@H](CN(C)C(=O)c2cc(Cl)cc(Cl)c2)OCc2ccccc2-c2ccccc2C1=O | 1.04 ± 0.066 |
| COCC#Cc1ccc([C@H]2[C@H]3CN(C(=O)C4CCCCC4)CC(=O)N3[C@H]2CO)cc1 | 1.01 ± 0.034 |
| COCC(=O)NC[C@@H]1[C@H](c2ccccc2)[C@H](CO)N1C(=O)c1ccccc1 | 0.986 ± 0.17 |
| C[C@H](CO)N1C[C@H](C)[C@H](CN(C)Cc2ccc(-c3ccccc3)cc2)Oc2c(NS(C)(=O)=O)cccc2C1=O | 0.827 ± 0.011 |
| C[C@H](CO)N1C[C@H](C)[C@H](CN(C)C(=O)c2ccccc2)Oc2ncc(C#Cc3ccccc3)cc2C1=O | 0.829 ± 0.086 |
| O=C(C[C@H]1C[C@H]2c3cc(NS(=O)(=O)c4ccc(F)cc4)ccc3O[C@H]2[C@H](CO)O1)N1CCc2ccccc2C1 | 0.861 ± 0.059 |
| C[C@@H]1CN([C@@H](C)CO)C(=O)c2ccccc2-c2ccccc2CO[C@H]1CN(C)Cc1ccccc1C(F)(F)F | 0.883 ± 0.044 |
| CN1C(=O)c2cc(NC(=O)Nc3ccc(Cl)cc3)ccc2OC[C@H]2O[C@@H](CC(=O)NCCN3CCCCC3)CC[C@H]21 | 1.01 ± 0.025 |
| C[C@H](CO)N1C[C@H](C)[C@H](CN(C)Cc2cccc(C(F)(F)F)c2)OCc2ccccc2-c2c(n(C)c3ccccc23)C1=O | 0.972 ± 0.029 |
| COc1ccc2c3c([C@H](CO)N(C[C@]33CCN(CC3)C(=O)c3ccc4OCOc4c3)C(=O)Nc3ccc(F)cc3)n(C)c2c1 | 0.846 ± 0.055 |

From the supplement of paper PMC4723716
